One assay deals with Albumin (Bos taurus) (UniProt P02769). The assay is described as follows: bovine serum albumin binders on microarray, profiling panel, artefact control for SMM control protein annotation, biochemical, small-molecule microarray, Alexa647 label, 635/667 nm fluorescence (AID 1118).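 Also: score merges 667 nm emission intensity and signal-to-noise per printed compound spot.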 The conditions noted are these: BSA-A647 binding, fluorescence 635 nm, higher = more signal.
A short description of assay [1]: small-molecule microarray binders of probe aXIP, primary screen, biochemical, NeuroSMM set, 635/667 nm fluorescence (AID 1119).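 Also: probe is the protein aXip251-270 applied at 1 µg/mL to compound-printed slides; binding of probe to printed compounds measured as 667 nm fluorescence plus signal to noise.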 Particulars: higher = more signal, called active from +8 up or from −8 down.
The nature of assay [2]: small-molecule binders of probe aNOTCH3, primary screen, biochemical, small-molecule microarray, 635/667 nm fluorescence (AID 1120).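 Also: probe is a biotin-tagged antibody raised against NOTCH3 rather than NOTCH3 protein; score merges spot fluorescence near 667 nm with spot signal to noise.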 Particulars: higher = more signal.
Assay [3] can be described thus: small-molecule binders of probe aNOTCH2, primary screen, biochemical, small-molecule microarray, 635/667 nm fluorescence (AID 1121).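 Also: score merges feature fluorescence read at 667 nm with its signal to noise.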 The conditions noted are these: higher = more signal.
In assay [4] the target is Carbonic anhydrase 2 (Homo sapiens) (UniProt P00918). The assay is described as follows: CAII small-molecule binders, profiling panel, biochemical, small-molecule microarray, Alexa647-labelled CAII (AID 1122). Particulars: CAII-A647 binding fluorescence, higher = more signal.
Assay [5] in a line: COS7 lysate on small-molecule microarray, probe aHis, 635 nm (AID 1123).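 Also: z-score combines 667nm fluorescence intensity with signal-to-noise per printed compound spot.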 The conditions noted are these: COS7 cell lysate, fluorescence, higher = more signal.
Assay [6] can be described thus: compound binding in COS7 lysate, probe aLAP1, primary screen, cell lysate, small-molecule microarray (AID 1124).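 Also: lysate comes from COS7 cells expressing LAP1 and is applied at 0.3 µg/mL; score merges spot fluorescence near 667 nm with signal-to-noise over triplicate slides.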 Particulars: probe aLAP1, fluorescence, higher = more signal.
The test system of the next assay is Sam68 (KHDRBS1). Kind of assay: Sam68 small-molecule binders, primary screen, biochemical, small-molecule microarray, 635 nm fluorescence (AID 1125).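 Also: score merges 667 nm channel intensity with signal to noise over triplicate slides.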 The conditions noted are these: small-molecule microarray binding, higher = more signal.
Assay [7] deals with Chordin-like protein 2 (CHRDL2). Kind of assay: CHRDL2 small-molecule binders, primary screen, biochemical, small-molecule microarray, 635 nm fluorescence (AID 1126).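 Also: printed compound slides probed with Chrdl2 protein at 4 µg/mL for 1 h at 4 C; score merges 667 nm emission intensity with signal to noise over three replicate slides.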 Particulars: small-molecule microarray binding, fluorescence 635 nm; higher = more signal.
The target in assay [8] is Concanavalin-A (Canavalia ensiformis) (UniProt P02866). Kind of assay: ConA small-molecule binders, primary screen, artefact control for SMM control protein annotation, biochemical, small-molecule microarray, Alexa647 label, 635 nm (AID 1127).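 Also: z combines 667 nm emission intensity with signal-to-noise across three replicate slides.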 Particulars: ConA-A647 binding fluorescence, higher = more signal.
Sequence of Concanavalin-A (Canavalia ensiformis) (P02866 whole entry, looked up): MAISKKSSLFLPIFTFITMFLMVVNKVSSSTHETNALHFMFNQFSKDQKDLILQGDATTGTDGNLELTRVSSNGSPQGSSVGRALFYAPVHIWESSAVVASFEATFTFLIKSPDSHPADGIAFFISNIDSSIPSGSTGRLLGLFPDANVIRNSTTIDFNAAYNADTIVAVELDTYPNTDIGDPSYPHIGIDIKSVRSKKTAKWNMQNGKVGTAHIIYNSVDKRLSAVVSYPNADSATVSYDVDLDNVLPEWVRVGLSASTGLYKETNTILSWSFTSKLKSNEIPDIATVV
The nature of assay [9]: anti-His antibody binders, primary screen, artefact control for SMM control protein annotation, biochemical, small-molecule microarray, 635 nm fluorescence (AID 1128).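 Also: score merges feature fluorescence with signal-to-noise for each printed compound spot.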 Particulars: anti-His Alexa647 antibody binding, higher = more signal.
Assay [10] relates to Human papillomavirus type 1a E7 protein (residues 1-88). Kind of assay: HPV1a E7 small-molecule binders, primary screen, biochemical, small-molecule microarray, residues 1-88, 635 nm (AID 1129). The conditions noted are these: small-molecule microarray binding, fluorescence 635 nm; higher = more signal.
The target of assay [11] is Focal adhesion kinase 1 (Homo sapiens) (UniProt Q05397). The assay is described as follows: small-molecule microarray binders of FAK, primary screen, biochemical, 635/667 nm fluorescence, BSA, DTT (AID 1130).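 Also: composite of spot emission at 667 nm and signal to noise over triplicate slides.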 Particulars: PTK2 binding, 635 nm fluorescence, higher = more signal.
Sequence of Focal adhesion kinase 1 (Homo sapiens) (Q05397 whole entry, looked up): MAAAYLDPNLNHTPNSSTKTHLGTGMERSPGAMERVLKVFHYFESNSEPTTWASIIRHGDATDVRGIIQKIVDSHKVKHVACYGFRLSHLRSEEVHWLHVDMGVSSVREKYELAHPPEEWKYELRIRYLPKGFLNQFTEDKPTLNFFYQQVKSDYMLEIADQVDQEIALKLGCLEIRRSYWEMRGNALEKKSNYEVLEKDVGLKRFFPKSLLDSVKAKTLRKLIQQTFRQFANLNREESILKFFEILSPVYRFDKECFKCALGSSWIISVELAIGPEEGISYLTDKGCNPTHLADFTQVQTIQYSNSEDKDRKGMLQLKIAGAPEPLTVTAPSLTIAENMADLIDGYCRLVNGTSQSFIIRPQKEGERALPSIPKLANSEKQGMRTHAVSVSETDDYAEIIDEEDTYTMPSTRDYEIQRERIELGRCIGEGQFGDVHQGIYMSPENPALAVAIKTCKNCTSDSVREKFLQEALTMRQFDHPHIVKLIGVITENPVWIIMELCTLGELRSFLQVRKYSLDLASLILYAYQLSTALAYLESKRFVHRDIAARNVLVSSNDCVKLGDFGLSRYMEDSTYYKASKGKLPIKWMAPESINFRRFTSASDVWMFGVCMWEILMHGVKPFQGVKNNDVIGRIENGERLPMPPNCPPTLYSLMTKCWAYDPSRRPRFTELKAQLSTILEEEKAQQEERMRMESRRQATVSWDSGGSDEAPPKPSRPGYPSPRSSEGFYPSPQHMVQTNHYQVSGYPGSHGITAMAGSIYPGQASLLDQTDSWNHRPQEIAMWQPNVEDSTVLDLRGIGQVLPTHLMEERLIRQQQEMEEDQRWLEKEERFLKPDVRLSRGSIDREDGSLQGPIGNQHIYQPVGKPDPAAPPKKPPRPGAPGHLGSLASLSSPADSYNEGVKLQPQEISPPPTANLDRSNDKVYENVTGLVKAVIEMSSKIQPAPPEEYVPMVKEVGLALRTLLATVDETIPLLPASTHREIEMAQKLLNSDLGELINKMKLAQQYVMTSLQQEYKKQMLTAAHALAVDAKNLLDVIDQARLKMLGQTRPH
Assay [12] has as its system Fibrinogen (Alexa647-labelled). Kind of assay: fibrinogen binders on compound microarrays, profiling panel, artefact control for SMM control-protein annotation, biochemical, small-molecule microarray, 635/667 nm fluorescence (AID 1131).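 Also: z-score merges 667 nm fluorescence with per-spot signal-to-noise over triplicate slides.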 The conditions noted are these: fibrinogen-A647 binding fluorescence, higher = more signal.
The target of assay [13] is Follistatin (Homo sapiens) (UniProt P19883). Kind of assay: follistatin binders on small-molecule microarrays, primary screen, biochemical, small-molecule microarray, 635/667 nm fluorescence (AID 1132). Particulars: FST binding, 635 nm fluorescence, higher = more signal.
Sequence of Follistatin (Homo sapiens) (P19883 whole entry, looked up): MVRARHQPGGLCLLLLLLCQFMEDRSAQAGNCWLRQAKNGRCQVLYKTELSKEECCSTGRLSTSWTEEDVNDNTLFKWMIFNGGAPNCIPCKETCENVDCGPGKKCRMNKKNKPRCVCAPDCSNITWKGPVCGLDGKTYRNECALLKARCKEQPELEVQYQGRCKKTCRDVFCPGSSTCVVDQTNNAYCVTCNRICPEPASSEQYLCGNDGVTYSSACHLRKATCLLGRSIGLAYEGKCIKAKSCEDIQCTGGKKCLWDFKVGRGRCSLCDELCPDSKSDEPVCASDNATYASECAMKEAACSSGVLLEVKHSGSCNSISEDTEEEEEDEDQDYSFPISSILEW
For assay [14], the target named is Fibroblast growth factor 2 (Homo sapiens) (UniProt P09038). Kind of assay: FGF2 binders on small-molecule microarrays, primary screen, biochemical, small-molecule microarray, 635/667 nm fluorescence (AID 1133). The conditions noted are these: small-molecule microarray binding, FGF2, fluorescence 635/667; higher = more signal.
Sequence of Fibroblast growth factor 2 (Homo sapiens) (P09038 whole entry, looked up): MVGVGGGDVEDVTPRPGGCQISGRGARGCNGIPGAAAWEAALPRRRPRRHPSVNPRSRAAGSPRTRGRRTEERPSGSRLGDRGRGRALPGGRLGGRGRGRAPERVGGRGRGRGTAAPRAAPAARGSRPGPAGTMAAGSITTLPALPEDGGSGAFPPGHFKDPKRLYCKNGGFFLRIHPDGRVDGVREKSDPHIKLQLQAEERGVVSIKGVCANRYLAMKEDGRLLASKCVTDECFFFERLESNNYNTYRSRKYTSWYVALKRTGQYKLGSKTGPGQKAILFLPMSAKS
Assay [15] in a line: mitochondrial membrane potential change in A549 cells, profiling panel, cell-based, JC-1 fluorescence, basal, 24 h, 100 nL (AID 1138).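 Also: A549 lung adenocarcinoma cells under basal conditions with no added stimulus; test concentration not given here.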 Particulars: higher = more signal.
The next assay deals with Lefty1. Kind of assay: Lefty1 binders on small-molecule microarrays, primary screen, biochemical, small-molecule microarray, 635/667 nm fluorescence (AID 1139). The conditions noted are these: small-molecule microarray binding, fluorescence 635/667; higher = more signal.
For assay [16], the system named is wheat germ agglutinin (Triticum aestivum), Alexa647-labelled. The assay is described as follows: wheat germ agglutinin binders on compound microarrays, profiling panel, artefact control for SMM control-protein annotation, biochemical, small-molecule microarray, 635/667 nm fluorescence (AID 1140).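 Also: score merges 667 nm feature emission with signal to noise over triplicate slides.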 The conditions noted are these: WGA-A647 binding, 635 nm fluorescence, higher = more signal.

For assay [17], the target named is Luciferin 4-monooxygenase (Photinus pyralis) (UniProt P08659). The assay is described as follows: firefly luciferase enzyme inhibitors, primary screen, biochemical, luminescence, purified enzyme, 2006 set (AID 1141).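 Also: cell-free assay with purified firefly luciferase at 100 ng per well in PBS; test concentration not given here.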 Particulars: SteadyGlo luminescence, 30 min, higher = more signal, called active from +8 up or from −8 down.
Sequence of Luciferin 4-monooxygenase (Photinus pyralis) (P08659 whole entry, looked up): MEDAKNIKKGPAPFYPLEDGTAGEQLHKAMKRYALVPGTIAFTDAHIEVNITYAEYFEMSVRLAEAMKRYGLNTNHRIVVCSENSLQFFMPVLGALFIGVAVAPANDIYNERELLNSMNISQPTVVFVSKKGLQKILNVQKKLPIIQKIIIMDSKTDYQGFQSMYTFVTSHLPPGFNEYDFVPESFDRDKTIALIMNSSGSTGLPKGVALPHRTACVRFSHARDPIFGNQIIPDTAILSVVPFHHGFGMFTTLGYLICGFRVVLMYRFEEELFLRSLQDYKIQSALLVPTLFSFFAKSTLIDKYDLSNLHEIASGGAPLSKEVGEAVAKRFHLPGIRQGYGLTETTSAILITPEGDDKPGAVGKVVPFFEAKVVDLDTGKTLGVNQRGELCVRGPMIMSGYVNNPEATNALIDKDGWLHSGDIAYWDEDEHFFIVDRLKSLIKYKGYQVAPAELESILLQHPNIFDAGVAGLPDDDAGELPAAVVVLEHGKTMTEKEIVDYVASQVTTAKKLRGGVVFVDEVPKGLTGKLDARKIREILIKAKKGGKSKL

Consider five compounds from PubChem BioAssay.

SMILES strings stand for the structures. Activity calls are given as the source filed them.

Sequence of Albumin (Bos taurus) (P02769 whole entry, looked up): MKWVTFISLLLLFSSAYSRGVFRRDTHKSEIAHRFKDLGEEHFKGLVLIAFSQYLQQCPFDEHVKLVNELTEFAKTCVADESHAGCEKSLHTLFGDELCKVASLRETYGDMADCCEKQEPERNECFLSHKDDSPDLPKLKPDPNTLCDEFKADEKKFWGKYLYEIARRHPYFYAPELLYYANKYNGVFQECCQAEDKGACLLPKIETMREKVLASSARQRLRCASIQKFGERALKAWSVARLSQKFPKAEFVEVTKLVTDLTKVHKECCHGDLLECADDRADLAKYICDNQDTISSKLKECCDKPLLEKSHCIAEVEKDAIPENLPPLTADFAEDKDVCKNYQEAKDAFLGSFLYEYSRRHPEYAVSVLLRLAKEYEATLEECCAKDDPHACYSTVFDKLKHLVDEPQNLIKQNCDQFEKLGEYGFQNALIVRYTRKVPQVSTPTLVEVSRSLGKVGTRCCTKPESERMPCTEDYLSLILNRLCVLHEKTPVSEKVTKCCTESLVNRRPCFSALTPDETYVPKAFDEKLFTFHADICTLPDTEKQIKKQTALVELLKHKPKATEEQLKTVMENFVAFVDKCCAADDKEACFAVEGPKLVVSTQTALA

Consider `CC(C)NC(=O)[C@@]1(C)c2ccccc2C(=O)N(Cc2cc(F)cc(C(F)(F)F)c2)[C@H]1c1ccc(CO)cc1`, for which the composite z-score in the assay with Albumin (Bos taurus) is 0.293; in [2], 0.191; in [3], -0.102; in assay [4] it was 0.645; in [5] it was 1.03; in assay [6], 0.433. In addition, the composite z-score in the assay on Sam68 (KHDRBS1) is 1.23; in assay [7], 0.153; in assay [8], 0.674; in [9], 0.886; in assay [10], 0.982; in assay [11], 0.0792. In addition, the composite z-score is 0.335 in [12]; 0.677 in [13]; 1.67 in [14]; 0.0338 with Lefty1; 0.512 in assay [16]. Also, the composite Z-score in assay [1] is 0.74 (inactive). Also, the z-score was -0.483 in [15] and 0.433 (inactive) in [17].

Turning to `CC(C)CON=C1[C@H]2CCn3c(=O)n(-c4ccccc4)c(=O)n3[C@H]2[C@H](O)[C@@H]2O[C@H]12`, the composite z-score was 0.348 with Albumin (Bos taurus); -0.0193 in assay [2]; 0.0145 in assay [3]; -0.0152 in assay [4]; -0.497 in assay [5]; -0.544 in assay [6]. Moreover, the composite z-score with Sam68 (KHDRBS1) was -0.589; in assay [7], 0.762; in [8], 0.0834; in assay [9] it was 0.0684; in assay [10], 0.118; in assay [11], 0.164. The composite z-score in [12] was 0.571; in assay [13], 0.504; in [14], 1.03; in the assay on Lefty1, 0.475; in assay [16] it was 0.201. In addition, the composite Z-score in [1] was 0.131 (inactive). The z-score is -0.0655 in [15] and -0.408 (inactive) in assay [17].

For `COc1ccc(CCNC(=O)[C@@H]2c3ccccc3C(=O)N(c3ccc(C)cn3)[C@H]2c2ccc(CO)cc2)cc1`, the composite z-score with Albumin (Bos taurus) is 0.45; in [2], -0.406; in assay [3] it was -0.0959; in assay [4] it was 0.77; in assay [5], 1.5; in assay [6], 0.539. The composite z-score in the assay on Sam68 (KHDRBS1) was -0.121; in assay [7] it was -1.76; in assay [8], -1.45; in [9], 0.315; in [10] it was 0.469; in assay [11] it was -0.34. Further, the composite z-score in assay [12] was -2.21; in [13], -0.25; in assay [14], -0.609; in the assay on Lefty1 it was -1.17; in assay [16], -0.293. The composite Z-score in assay [1] was 0.378 (inactive). The values for the z-score in [15] and in assay [17] were -0.61 and 0.85 (inactive), respectively.

Regarding `COc1cccc([C@H]2Oc3ccc(OC)cc3C(=NO[C@H](C)c3cn([C@@H]4COC[C@H]4O)nn3)[C@@H]2O)c1`, the composite z-score with Albumin (Bos taurus) was -0.224; in [2] it was -0.279; in assay [3], -0.179; in assay [4], 0.377; in assay [5], -0.162; in [6], -0.358. Further, the composite z-score with Sam68 (KHDRBS1) is -0.523; in [7], -0.353; in assay [8], 0.472; in [9], 0.899; in [10] it was -0.949; in assay [11], -0.624. For the same compound, the composite z-score is -0.0637 in assay [12]; -1.16 in assay [13]; -0.805 in assay [14]; -0.601 in the assay on Lefty1; 0.0665 in assay [16]. Also, the composite Z-score in [1] was -0.0239 (inactive). For the same compound, the figures for the z-score in assay [15] and in [17] were -1.16 and 0.825 (inactive), respectively.

With `C=C(/C(=C/C[C@H](OC(C)=O)c1ccc(OCCO)cc1)c1cnc2ccccc2c1)C(C)C`, the composite z-score with Albumin (Bos taurus) was -0.154; in [2], 0.0418; in [3] it was -0.146; in assay [4], 0.885; in [5], 0.575; in assay [6], -0.315. For the same compound, the composite z-score is 1.3 with Sam68 (KHDRBS1); 1.2 in [7]; 1.09 in assay [8]; 0.888 in [9]; 1.19 in assay [10]; -0.0763 in assay [11]. Further, the composite z-score in assay [12] turned out to be 0.921; in assay [13], 1.45; in assay [14], 1.31; in the assay on Lefty1, 1.48; in assay [16], 0.585. Further, the composite Z-score in [1] was -0.229 (inactive). Besides, the z-score in [15] is 0.414; in [17] it was -0.477 (inactive).
